The record followed here is the supplement of paper PMC10127200.

Counter-ions that a name gives are not always drawn.

For the first experiment, the system named is A549. As to the kind of experiment: Euclidean distance of Cell Painting phenotypic profile (signed KS, 77 features) to DMSO centroid (dimensionless distance); 5 or 10 uM (library dependent); higher = stronger phenotypic change vs DMSO (phenoactivity). To be noted: 48 h. The procedure, abridged: (§1)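 Five cancer lines and a healthy fibroblast line received library compounds at 10 or 5 uM (library-dependent, 0.1% DMSO final) for 48 h. Stained cells were imaged confocally at 20X (9 fields/well). Harmony extracted 77 features, each scored as a signed Kolmogorov-Smirnov statistic against same-plate vehicle wells. Profiles were plate-position corrected, correlation-weighted and replicate-averaged at the top dose. Phenoactivity is the Euclidean distance from each profile to the median vehicle profile.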
`COc1c(C)c2c(c(O)c1C/C=C(\C)CCC(=O)OCCN1CCOCC1)C(=O)OC2` [Mycophenolate Mofetil]: the Euclidean distance stood at 3.61.

For the molecule `CO/N=C(\C(=O)N[C@@H]1C(=O)N2C(C(=O)O)=C(CSc3nc(C)c(CC(=O)O)s3)CS[C@H]12)c1csc(N)n1` [Cefodizime Sodium], the Euclidean distance was determined as 1.08.

Turning to `CC(C)=CCOc1ccc(/C=C/C(=O)c2ccc(OCC=C(C)C)cc2OCC(=O)O)cc1` [Sofalcone], the Euclidean distance came to 1.09.

As to `CC(C)(F)C[C@H](N[C@@H](c1ccc(-c2ccc(S(C)(=O)=O)cc2)cc1)C(F)(F)F)C(=O)NC1(C#N)CC1` [Odanacatib (MK-0822)], the Euclidean distance is 2.1.

Molecule `CONC(=O)Nc1ccc(-c2sc3c(c2CN(C)C)c(=O)n(-c2ccc(OC)nn2)c(=O)n3Cc2c(F)cccc2F)cc1` [Relugolix] had an Euclidean distance of 0.927.

On to `Cc1ccc(NC(=O)c2ccc(CN3CCN(C)CC3)cc2)cc1Nc1nccc(-c2cccnc2)n1` [Imatinib Mesylate (STI571)], for which the Euclidean distance was 2.

In turn, `C#Cc1cccc(Nc2ncnc3cc(OCCOC)c(OCCO)cc23)c1` registered an Euclidean distance of 1.49.

As for `CC(C)(O)c1cc(Nc2cc(Oc3cn(C4CC4)nc3C3CCOCC3)ccn2)ccn1`, the Euclidean distance turned out to be 0.879.

Consider `Cc1cc(Nc2nc(N[C@@H](C)c3ccc(F)cc3)c(C#N)cc2F)n[nH]1`, for which the Euclidean distance turned out to be 3.48.

`Nc1nc(F)nc2c1ncn2[C@@H]1O[C@H](CO)[C@@H](O)[C@@H]1O` [Fludarabine] registered an Euclidean distance of 1.6.

As for `Nc1nc2c(ncn2COC(CO)CO)c(=O)[nH]1` [Ganciclovir], the Euclidean distance turned out to be 0.816.

With `Cc1cc(NS(=O)(=O)c2ccc(N)cc2)nc(C)n1` [sulfaisodimidine], the Euclidean distance worked out at 0.563.

On to `O=C(c1ccc(C(=O)N2CCC(N3CCCC3)CC2)c(Nc2ccccc2)c1)N1CCC(N2CCCC2)CC1`, for which the Euclidean distance was 1.05.

Molecule `O=C(N/N=C/c1ccc([N+](=O)[O-])o1)c1ccc(O)cc1` [Nifuroxazide] came in with an Euclidean distance of 1.52.

`CCCCCCCCOc1ccccc1C(=O)Nc1ccc(C(=O)OCC[N+](C)(CC)CC)cc1` [Otilonium Bromide] had an Euclidean distance of 1.09.

`c1ccc(-c2ccc(C(c3ccccc3)n3ccnc3)cc2)cc1` (stereo not given) [Bifonazole] returned an Euclidean distance of 1.43.

Take `O=C(O)CCCc1cc2cc(Cl)ccc2n1S(=O)(=O)c1ccc2ncsc2c1` [Lanifibranor(IVA-337)]: the Euclidean distance was found to be 0.787.

With `CCC[C@H](N[C@H]1CCc2cc(F)cc(F)c2C1)C(=O)Nc1cn(C(C)(C)CNCC(C)(C)C)cn1`, the Euclidean distance was 1.25.

`CNS(=O)(=O)CCc1ccc2[nH]cc(C3CCN(C)CC3)c2c1` [Naratriptan] returned an Euclidean distance of 0.741.

In the case of `Cc1nc(Nc2ccc(F)cc2)nc(N2CCc3ccccc3C2C)c1C` (stereo not given) [Revaprazan Hydrochloride], the Euclidean distance stood at 1.19.

On to `NCc1ccc(S(N)(=O)=O)cc1` [Mafenide hydrochloride], for which the Euclidean distance is 0.84.

`C#C[C@]1(O)CC[C@H]2[C@@H]3CCc4cc(O)ccc4[C@H]3CC[C@@]21C` [Ethinyl Estradiol] came in with an Euclidean distance of 0.969.

As to `C=CC(=O)Nc1cc(Nc2nccc(-c3cn(C4CC4)c4ccccc34)n2)c(OC)cc1N(C)CCN(C)C`, the Euclidean distance was determined as 5.01.

`COC(=O)Nc1nc2cc(C(=O)c3cccs3)ccc2[nH]1` [Nocodazole]: the Euclidean distance came out at 2.51.

`O=C(O)CCc1nc(-c2ccccc2)c(-c2ccccc2)o1` [Oxaprozin] showed an Euclidean distance of 0.794.

In the case of `CC(C)N(CC[C@H](c1ccccc1)c1cc(CO)ccc1O)C(C)C`, the Euclidean distance was found to be 0.675.

The next experiment concerns DU145. The description is as above. The settings on record: 48 h. The method in brief:
as §1
The molecule `O=c1cc(-c2ccccc2)oc2cc(O)c(O)c(O)c12` [Baicalein] came in with an Euclidean distance of 1.25.

As to `CC[C@H](Nc1ncnc2[nH]cnc12)c1nc2cccc(F)c2c(=O)n1-c1ccccc1` [CAL-101 (Idelalisib. GS-1101)], the Euclidean distance turned out to be 1.32.

Take `C[C@]12CC[C@H](O)CC1=CC[C@@H]1[C@@H]2CC[C@]2(C)C(n3cnc4ccccc43)=CC[C@@H]12` [Galeterone]: the Euclidean distance is 0.901.

In turn, `CC(=O)Nc1nc(C)c(-c2ccc(Cl)c(S(=O)(=O)NCCO)c2)s1` showed an Euclidean distance of 1.62.

With `OCc1ccccc1` [Benzyl alcohol], the Euclidean distance came to 0.897.

Take `C[C@]12CCC(=O)C=C1C=C[C@@H]1[C@@H]2CC[C@@]2(C)[C@H]1CC[C@@]21CCC(=O)O1` [Canrenone]: the Euclidean distance amounted to 1.1.

Take `CN1C2CCCC1CC(NC(=O)c1nn(C)c3ccccc13)C2` (stereo not given) [Granisetron HCl]: the Euclidean distance turned out to be 1.37.

Molecule `O=C(/C=C/c1ccc(O)c(O)c1)OCCc1ccccc1` [Caffeic Acid Phenethyl Ester] returned an Euclidean distance of 1.1.

With `C[C@H](N[C@@H](CCc1ccccc1)C(=O)O)C(=O)N1CCC[C@H]1C(=O)O` [Enalaprilat Dihydrate], the Euclidean distance was 0.803.

Molecule `O=c1c(-n2ccnn2)c[nH]n1-c1cc(N2CCOCC2)ncn1` [Molidustat (BAY 85-3934)] registered an Euclidean distance of 1.01.

Turning to `COCC(=O)Nc1cc(Sc2ccccc2)ccc1N=C(NC(=O)OC)NC(=O)OC` [Febantel], the Euclidean distance amounted to 0.944.

`OCc1cc([C@@H](O)CNCCCCCCOCCOCc2c(Cl)cccc2Cl)ccc1O` [Vilanterol Trifenate] showed an Euclidean distance of 1.38.

For the molecule `Nc1c(CC(=O)O)cccc1C(=O)c1ccc(Br)cc1` [Bromfenac Sodium], the Euclidean distance came out at 0.957.

The molecule `COc1c(C)c2c(c(O)c1C/C=C(\C)CCC(=O)OCCN1CCOCC1)C(=O)OC2` [Mycophenolate Mofetil] gave an Euclidean distance of 2.11.

The molecule `CO/N=C(\C(=O)N[C@@H]1C(=O)N2C(C(=O)O)=C(CSc3nc(C)c(CC(=O)O)s3)CS[C@H]12)c1csc(N)n1` [Cefodizime Sodium] yielded an Euclidean distance of 1.48.

`CC(C)=CCOc1ccc(/C=C/C(=O)c2ccc(OCC=C(C)C)cc2OCC(=O)O)cc1` [Sofalcone] registered an Euclidean distance of 0.847.

Regarding `CC(C)(F)C[C@H](N[C@@H](c1ccc(-c2ccc(S(C)(=O)=O)cc2)cc1)C(F)(F)F)C(=O)NC1(C#N)CC1` [Odanacatib (MK-0822)], the Euclidean distance was 0.7.

In turn, `CONC(=O)Nc1ccc(-c2sc3c(c2CN(C)C)c(=O)n(-c2ccc(OC)nn2)c(=O)n3Cc2c(F)cccc2F)cc1` [Relugolix] returned an Euclidean distance of 1.37.

Regarding `Cc1ccc(NC(=O)c2ccc(CN3CCN(C)CC3)cc2)cc1Nc1nccc(-c2cccnc2)n1` [Imatinib Mesylate (STI571)], the Euclidean distance was 1.67.

The molecule `C#Cc1cccc(Nc2ncnc3cc(OCCOC)c(OCCO)cc23)c1` had an Euclidean distance of 1.82.

Molecule `CC(C)(O)c1cc(Nc2cc(Oc3cn(C4CC4)nc3C3CCOCC3)ccn2)ccn1` gave an Euclidean distance of 1.32.

`Cc1cc(Nc2nc(N[C@@H](C)c3ccc(F)cc3)c(C#N)cc2F)n[nH]1` had an Euclidean distance of 2.73.

As to `Nc1nc(F)nc2c1ncn2[C@@H]1O[C@H](CO)[C@@H](O)[C@@H]1O` [Fludarabine], the Euclidean distance worked out at 1.17.

As to `Nc1nc2c(ncn2COC(CO)CO)c(=O)[nH]1` [Ganciclovir], the Euclidean distance was 0.888.

With `Cc1cc(NS(=O)(=O)c2ccc(N)cc2)nc(C)n1` [sulfaisodimidine], the Euclidean distance stood at 0.503.

For the molecule `O=C(c1ccc(C(=O)N2CCC(N3CCCC3)CC2)c(Nc2ccccc2)c1)N1CCC(N2CCCC2)CC1`, the Euclidean distance was found to be 0.703.

On to `O=C(N/N=C/c1ccc([N+](=O)[O-])o1)c1ccc(O)cc1` [Nifuroxazide], for which the Euclidean distance stood at 0.846.

Take `CCCCCCCCOc1ccccc1C(=O)Nc1ccc(C(=O)OCC[N+](C)(CC)CC)cc1` [Otilonium Bromide]: the Euclidean distance amounted to 1.91.

As to `c1ccc(-c2ccc(C(c3ccccc3)n3ccnc3)cc2)cc1` (stereo not given) [Bifonazole], the Euclidean distance worked out at 1.19.

As for `O=C(O)CCCc1cc2cc(Cl)ccc2n1S(=O)(=O)c1ccc2ncsc2c1` [Lanifibranor(IVA-337)], the Euclidean distance came to 0.862.

In turn, `CCC[C@H](N[C@H]1CCc2cc(F)cc(F)c2C1)C(=O)Nc1cn(C(C)(C)CNCC(C)(C)C)cn1` yielded an Euclidean distance of 0.825.

`CNS(=O)(=O)CCc1ccc2[nH]cc(C3CCN(C)CC3)c2c1` [Naratriptan] displayed an Euclidean distance of 1.01.

`Cc1nc(Nc2ccc(F)cc2)nc(N2CCc3ccccc3C2C)c1C` (stereo not given) [Revaprazan Hydrochloride]: the Euclidean distance turned out to be 1.06.

For `NCc1ccc(S(N)(=O)=O)cc1` [Mafenide hydrochloride], the Euclidean distance was determined as 0.784.

With `C#C[C@]1(O)CC[C@H]2[C@@H]3CCc4cc(O)ccc4[C@H]3CC[C@@]21C` [Ethinyl Estradiol], the Euclidean distance amounted to 1.83.

As to `C=CC(=O)Nc1cc(Nc2nccc(-c3cn(C4CC4)c4ccccc34)n2)c(OC)cc1N(C)CCN(C)C`, the Euclidean distance was 3.44.

As to `COC(=O)Nc1nc2cc(C(=O)c3cccs3)ccc2[nH]1` [Nocodazole], the Euclidean distance turned out to be 3.43.

Molecule `O=C(O)CCc1nc(-c2ccccc2)c(-c2ccccc2)o1` [Oxaprozin] had an Euclidean distance of 0.541.

`CC(C)N(CC[C@H](c1ccccc1)c1cc(CO)ccc1O)C(C)C` gave an Euclidean distance of 0.538.
